Screens deposited in PubChem BioAssay by several laboratories.
Hits are enriched below; roughly 1.4% of the tested compounds scored in any of these assays.
LEDGF integ inh: blocks HIV-1 LEDGF/p75-dependent DNA integration; 0.64% of 370,000 active; inhibition, % at 3.7 µM; TR-FRET IN-LEDGF/p75 DNA integration, Eu/Cy5;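 active = inhibition above the screen-wide mean plus 3 SD, cut at about 13% in these data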;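 note: signal is the Cy5 over europium emission ratio at 671 and 618 nm; 0% = plate median of compound wells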
MBD2 inh: blocks human MBD2 binding to methylated DNA; AID 686964; inhibition, % at 4.4 µM; TR-FRET, MBD2 binding to methylated oligonucleotide; Q9UBB5; 0.31% of 370,000 active; in the data active = inhibition above about 13%
Target sequence (Q9UBB5 whole entry, looked up): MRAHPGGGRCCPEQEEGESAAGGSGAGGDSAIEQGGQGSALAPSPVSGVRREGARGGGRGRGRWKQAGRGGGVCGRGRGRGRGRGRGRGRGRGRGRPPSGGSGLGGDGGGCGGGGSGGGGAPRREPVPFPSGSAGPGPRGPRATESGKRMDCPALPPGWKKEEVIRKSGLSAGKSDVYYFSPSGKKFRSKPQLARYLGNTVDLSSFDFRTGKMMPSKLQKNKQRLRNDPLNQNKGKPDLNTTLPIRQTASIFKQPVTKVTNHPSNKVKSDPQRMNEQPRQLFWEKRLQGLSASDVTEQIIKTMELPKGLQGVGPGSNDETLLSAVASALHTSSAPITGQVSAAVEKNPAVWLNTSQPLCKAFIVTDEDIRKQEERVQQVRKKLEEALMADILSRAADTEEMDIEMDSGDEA
Casp6 inh: caspase-6 (human) enzyme inhibition | P55212 | purified caspase-6, Z-VEID-R110 cleavage fluorescence | inhibition, % at 12.5 µM | 0.53% of 350,000 active | AID 686996;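 active = mean inhibition across replicates at least about 35%, with every replicate also reaching that limit, limit read from the data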;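 note: 0% = median of neutral control wells and 100% = no fluorescence left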
Target sequence (P55212 24-179 limits assumed): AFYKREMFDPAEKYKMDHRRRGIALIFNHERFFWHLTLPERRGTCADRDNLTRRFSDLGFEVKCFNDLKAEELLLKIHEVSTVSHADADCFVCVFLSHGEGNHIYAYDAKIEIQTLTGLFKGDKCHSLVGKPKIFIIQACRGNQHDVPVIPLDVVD
Target sequence (P55212 194-293 limits assumed): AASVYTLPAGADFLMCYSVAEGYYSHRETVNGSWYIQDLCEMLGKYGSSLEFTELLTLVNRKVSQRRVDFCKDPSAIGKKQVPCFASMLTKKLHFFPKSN
UHRF1 MBD2 ctr: UHRF1 methyl-DNA binding inhibition; Q96T88; UHRF1 binding to methylated oligo, TR-FRET; inhibition, % at 4.4 µM; 0.75% of 370,000 active; AID 687016; in the data active = inhibition above about 21%;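 note: UHRF1 SRA domain binding a hemimethylated CpG hairpin DNA probe; 0% = median of test compound wells and 100% = reference inhibitor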
Active calls of the source: *; nt = no result shown.

SMILES | LEDGF integ inh | MBD2 inh | Casp6 inh | UHRF1 MBD2 ctr
COC(=O)CCc1c(C)c(C(=O)c2cc(F)c(F)c(F)c2F)c2ccccn12 | 5.6 | -1.0 | 62.4* | 11.0
Cc1cccc(NC(=O)CSc2ccc(-c3ccc4c(c3)OCO4)nn2)c1C | 1.9 | 12.9 | nt | 27.4*
CC(=O)Nc1ccc(S(=O)(=O)Nc2cccc(-c3nc4cc(C)ccc4o3)c2)cc1 | 7.4 | 6.2 | 2.5 | 21.5*
COc1ccccc1C(=O)N1C[C@@H]2[C@H](c3ccccc31)[C@H](CO)N2C(=O)Cc1cccnc1 | nt | nt | 3.1 | nt
CN1CCN(CCCCOc2ccc(F)cc2)CC1 | 3.8 | 12.0 | nt | 21.8*
O=C(COc1ccc(Cl)cc1)OCC(=O)N1CCCC1 | -2.3 | -0.7 | nt | -1.3
CSCCC(NS(=O)(=O)c1ccccc1F)C(=O)NCC(c1ccc(F)cc1)N1CCOCC1 (configuration not stated) | 4.0 | -3.1 | -1.7 | -2.3
Cc1oc2c(c1C(=O)O)C(=O)c1ccccc1C2=O | 7.3 | -12.7 | 58.5* | -7.5
CCN(CC)CCCNC(=O)c1cn(C)c2ccc(S(=O)(=O)N(C)C)cc2c1=O | 5.7 | 7.6 | -1.6 | 27.0*
C[C@@H]1CCCCO[C@@H](CN(C)Cc2ccc(C(=O)O)cc2)[C@H](C)CN([C@H](C)CO)C(=O)c2cc(NC(=O)Cc3ccccc3)ccc2O1 | nt | nt | 1.5 | nt
Cc1ccc(OCc2ccc(C(=O)Nc3ccc(C(N)=O)cc3)o2)c([N+](=O)[O-])c1 | -0.1 | 9.9 | -1.0 | 33.7*
CCCCNc1c(-c2ccc(SC3CCCCC3)c(OC)c2)nc2ccc(Cl)cn12 | 10.8 | 9.6 | 1.7 | 23.7*
CCC(=O)N1[C@@H](CO)[C@@H]2c3ccccc3N(C(=O)c3ccc4c(c3)OCO4)C[C@@H]21 | nt | nt | -0.8 | nt
COCCCNC(=S)N1CCN(c2nc(-c3ccc(F)cc3)cs2)CC1 | 1.8 | 5.6 | -0.2 | 64.6*
Cc1ccc(NC(=O)COC(=O)c2ccc([N+](=O)[O-])s2)c(C)c1 | -0.8 | 4.0 | 0.8 | -0.9
C[C@H]1CN([C@@H](C)CO)C(=O)c2cccc(NS(=O)(=O)c3ccc(F)cc3)c2O[C@H]1CN(C)Cc1ccncc1 | nt | nt | 0.4 | nt
O=C(CN1CCC(NC(=O)Nc2ccc3c(c2)OCO3)CC1)Nc1ccc2c(c1)OCCO2 | -1.4 | -1.1 | nt | -0.3
CCC(=O)N1CCC1(C)C(=O)Nc1cccc2cccnc12 (configuration not stated) | -0.6 | -8.4 | 78.0* | -2.5
CN(C)C(=O)c1cc2c(c(-c3cccc(-c4ccccc4F)c3)n1)[C@@H](CCO)N(S(C)(=O)=O)C2 | -2.1 | -6.0 | 5.8 | 92.1*
Oc1ccc(/C=N/Nc2ccnc3cc(Cl)ccc23)c(O)c1 | 0.1 | 0.9 | 69.2* | -2.1
Cc1cc(C)c(-c2cc(NC(=O)COC(=O)c3ccc(NC(=O)CC#N)cc3)n(-c3ccccc3)n2)cc1C | -1.3 | 11.1 | -2.8 | 25.6*
CO[C@H]1CN(C)C(=O)c2ccc(NS(=O)(=O)c3ccccc3)cc2OC[C@H](C)N(Cc2ccccn2)C[C@@H]1C | nt | nt | -1.3 | nt
C[C@@H]1CN([C@@H](C)CO)C(=O)c2cc(N(C)C)ccc2O[C@@H]1CN(C)C(=O)Nc1cccc2ccccc12 | nt | nt | 0.0 | nt
COc1ccc(S(=O)(=O)N[C@H]2C=C[C@@H](CC(=O)N3CCc4ccccc4C3)O[C@H]2CO)cc1 | nt | nt | 1.5 | nt
C[C@@H]1CN([C@@H](C)CO)C(=O)c2cc(-c3ccc(F)cc3)cnc2O[C@H]1CN(C)C(=O)NC1CCCC1 | nt | nt | -1.0 | nt
SMILES | LEDGF integ inh | MBD2 inh | Casp6 inh | UHRF1 MBD2 ctr
C[C@@H]1CN([C@@H](C)CO)C(=O)c2cc(NS(=O)(=O)c3ccc(Cl)cc3)ccc2O[C@@H](C)CCCCO[C@@H]1CN(C)C(=O)Cc1ccccc1 | nt | nt | -4.2 | nt
O=C(O)C1CC(c2ccccc2)=NO1 (configuration not stated) | 1.3 | 2.5 | nt | 4.2
O=C(C[C@H]1CC[C@@H]2[C@H](COC[C@@H](O)CN2C(=O)c2ccccc2F)O1)NCc1ccc(F)cc1 | nt | nt | -0.3 | nt
O=C(COc1ccc(Cl)cc1)OCc1ccc(Cl)cc1 | -1.7 | 3.1 | -5.1 | 40.1*
Cc1c(CC(=O)O)c(=O)oc2cc3oc4c(c3cc12)CCCC4 | -2.1 | -0.3 | 3.0 | 25.6*
CC(C)NC(=O)Nc1ccc2c(c1)C(=O)N([C@H](C)CO)C[C@H](C)[C@H](CN(C)S(C)(=O)=O)O2 | nt | nt | 1.7 | nt
COc1ccc(/C=C2\SC(=O)N(CC(=O)Nc3ccc(O)cc3)C2=O)cc1OC | -9.2 | -1.4 | -0.1 | 1.1
Cc1ccc(C(=O)CCC(=O)Nc2ccc(C)cn2)cc1 | 4.5 | -4.2 | -2.2 | 28.9*
Cc1ccc(S(=O)(=O)NCC(=O)OCC(=O)Nc2cccc(S(=O)(=O)N3CCOCC3)c2)cc1 | 26.9* | -1.8 | -5.0 | 0.4
COc1ccc(CN2CC(C(=O)NCCCN3CCCCCC3)CC2=O)cc1 (configuration not stated) | 1.1 | -2.8 | nt | 1.0
COc1ccc2c3c(n(C)c2c1)[C@H](CO)N(C(=O)Nc1ccc(F)cc1)CC31CCN(C(=O)NC2CCCC2)CC1 | nt | nt | 2.2 | nt
C[C@@H]1CN([C@H](C)CO)C(=O)c2cccc(NS(C)(=O)=O)c2O[C@@H]1CN(C)CC1CCCCC1 | nt | nt | 0.4 | nt
C[C@@H]1CN([C@H](C)CO)C(=O)c2cc(C#Cc3ccc(F)cc3)cnc2O[C@@H]1CN(C)CC1CC1 | nt | nt | 0.5 | nt
CCS(=O)(=O)N1CCCCN2[C@H](CO)[C@H](c3ccc(-c4ccccc4F)cc3)[C@@H]2C1 | nt | nt | -1.2 | nt
COc1ccc(C2NC(c3ccc(OC)cc3OC)C(C)C(=O)C2C)c(OC)c1 (configuration not stated) | 4.9 | -0.3 | 55.2* | 1.6
Cc1cc(-c2nc3ncccc3o2)ccc1NC(=O)c1ccc([N+](=O)[O-])o1 | 3.2 | 1.2 | -1.8 | -2.3
O=C1c2ccccc2C(=O)c2c([N+](=O)[O-])ccc(O)c21 | -2.5 | -2.0 | 38.4* | 11.1
CSc1ccc(/C=C2\C(=N)N3N=C(CC(=O)N4CCOCC4)SC3=NC2=O)cc1 | 2.7 | -3.9 | -0.8 | -0.2
CN(CC(=O)Nc1ccc(F)c(F)c1F)C(=O)CCc1nc2sc3c(c2c(=O)[nH]1)CCCC3 | 1.6 | -3.0 | 42.3* | 9.3
COc1cccc(CN2CCC(C(=O)Nc3ccc(-c4cccc(C)c4)cc3)CC2)c1O | 3.5 | 8.8 | 0.5 | 70.6*
Cc1ccc2[nH]c3c(c2c1)CCCC3NCCO (configuration not stated) | -5.9 | 2.1 | 44.2* | 4.8
OCC[C@H]1C[C@H](O)[C@@H](O)[C@@]2(OCc3ccccc32)O1 | 1.2 | 0.1 | -1.3 | 0.4
C[C@@H]1CN([C@@H](C)CO)C(=O)Cc2cc(NC(=O)Nc3cccc4ccccc34)ccc2O[C@H]1CN(C)C(=O)Nc1ccc2c(c1)OCO2 | nt | nt | 0.2 | nt
COc1ccc2c3c([nH]c2c1)[C@H](CO)N(C(=O)C1CCC1)CC31CN(C(=O)NC(C)C)C1 | nt | nt | 5.5 | nt
COCCNC(=S)Nc1ccc(S(=O)(=O)Nc2cnc3ccccc3n2)cc1 | -1.8 | 1.4 | 0.3 | 36.6*
N=C1/C(=C/c2ccc(Br)o2)C(=O)N=C2SC(CC(=O)N3CCCC3)=NN12 | 16.0* | -1.1 | -0.2 | 14.8
Cc1cc(C(=O)NNC(=O)/C=C/c2ccco2)c(C)o1 | 52.8* | 1.9 | 51.8* | 28.8*
